Source: PubChem BioAssay AID1022 (Emory University Molecular Libraries Screening Center, 2008)
Values joined by “and” are separate entries in the source; they are usually repeats but may differ in a detail not shown here. Equal entries are not always repeated. The campaign covered roughly 220,000 compounds. About 3,300 (1.5%) were called active. The sample holds actives, similar compounds and a random draw of the others, so the mix is not that of the screen.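 The calls were made as follows: active = compounds that cut the protein-peptide binding signal by more than 50% relative to plate controls in a single-dose test; inactive = the rest.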

These molecules were tested against Induced myeloid leukemia cell differentiation protein Mcl-1 (Homo sapiens) (UniProt Q07820) (assay: Mcl-1/Noxa binding inhibitors, primary screen, biochemical, TR-FRET, 1536-well (AID 1022;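 also: His-tagged Mcl-1 with rhodamine Noxa BH3 peptide and terbium anti-His antibody; 0% = Mcl-1 plus Noxa peptide wells and 100% = peptide-only wells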)). Details: TR-FRET Mcl-1/Noxa peptide binding, 2 h; at 21.7 µM; stronger effect = higher value.
Sequence of Induced myeloid leukemia cell differentiation protein Mcl-1 (Homo sapiens) (Q07820 whole entry, looked up): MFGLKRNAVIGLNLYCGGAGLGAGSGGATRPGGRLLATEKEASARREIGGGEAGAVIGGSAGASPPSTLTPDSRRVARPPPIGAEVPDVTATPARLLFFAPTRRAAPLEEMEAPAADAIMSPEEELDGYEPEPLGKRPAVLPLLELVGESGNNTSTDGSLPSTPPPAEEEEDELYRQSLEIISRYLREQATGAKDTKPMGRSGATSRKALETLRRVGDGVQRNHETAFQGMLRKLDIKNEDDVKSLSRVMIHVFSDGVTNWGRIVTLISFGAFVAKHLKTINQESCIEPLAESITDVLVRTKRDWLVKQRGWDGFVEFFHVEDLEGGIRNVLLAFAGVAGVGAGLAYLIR
For `CCOc1cc(/C=C(\C#N)c2nc(-c3cccs3)c(NC(C)=O)s2)ccc1O`, the inhibition was 24.5% (inactive). For `Nc1nnnn1/N=C/c1cc([N+](=O)[O-])ccc1O`, the inhibition was -18% (inactive). For `O=C(NCc1ccccn1)c1ccc2nc(-c3ccco3)c(-c3ccco3)nc2c1`, the inhibition was 91.8% (active). For `Nc1nc(SCc2ccccc2Cl)n[nH]1`, the inhibition was -21.7% (inactive). In the case of `COC(OC)c1ccnc(SCc2ccccc2Cl)n1`, the inhibition was 2.7% (inactive). `Cc1ccc(C(=O)NNC2=Nc3cc([N+](=O)[O-])ccc3OC2)cc1` was tested, and the inhibition was 8.97% (inactive). For `Cc1noc(C)c1S(=O)(=O)Nc1cc(C(F)(F)F)ccc1N1CCOCC1`, the inhibition was -6.09% (inactive). In the case of `O=C(COc1ccccc1[N+](=O)[O-])NC1CC1`, the inhibition was -42.2% (inactive). With `COc1cc(C(CCN2CCN(c3ccccc3)CC2)c2c(OC)cc(OC)c3ccc(=O)oc23)cc(OC)c1OC` (stereo not given) the inhibition was 12.8% (inactive). For `COC(=O)c1ccc(S(=O)(=O)NCc2ccccc2)n1C`, the inhibition was 8.72% (inactive). `Cc1cccc(COc2ccccc2/C=N/Nc2ccc([N+](=O)[O-])cc2)c1` was tested, and the inhibition was 1.32% (inactive). With `Cc1cc(C)cc(NC(=O)C2CCN(c3nc(C)cc(C)n3)CC2)c1` the inhibition was -11.6% (inactive). In the case of `O=C(Cc1ccccc1)NCc1ccc(F)cc1`, the inhibition was -0.05% (inactive). `COc1ccc(/C=C/C(=O)Nc2ccc(C)cc2)cc1S(=O)(=O)N1CCOCC1` was tested, and the inhibition was 8.12% (inactive). For `Cn1c2c(c(=O)n(C)c1=O)C(c1cccc(F)c1)C(C#N)=C(N)O2` (stereo not given), the inhibition was -5.47% (inactive). In the case of `CC(CCO)Nc1nc2c([nH]1)c(=O)n(C)c(=O)n2C` (stereo not given), the inhibition was -3.43% (inactive). `COc1ccc(CC(=O)NCC(=O)N/N=C/c2cc(Br)ccc2OC)cc1` was tested, and the inhibition was 0.9% (inactive). In the case of `COc1ccc(Cc2nnc(NC(=O)Cc3cccs3)s2)cc1`, the inhibition was 101% (active). In the case of `COCCOC(=O)c1sc(=S)n(CCOC)c1N`, the inhibition was 51.1% (active). For `CCOc1ccc(/C=N/Nc2nncc(-c3ccccc3)n2)cc1OC`, the inhibition was 14.2% (inactive). `CCOc1ccc2[nH]c(=O)c(C(c3nnnn3CCOC)N3CCOCC3)cc2c1` (stereo not given) was tested, and the inhibition was -4.39% (inactive). In the case of `O=c1cc(CN2CCN(S(=O)(=O)/C=C/c3ccccc3)CC2)c2ccc(O)cc2o1`, the inhibition was 57.9% (active). With `COC(=O)c1cc(=O)n(-c2c(Cl)cc(C(F)(F)F)cc2Cl)[nH]1` the inhibition was 3.78% (inactive). `CC1CN(c2nc(Nc3ccccc3)nc(N)c2[N+](=O)[O-])CC(C)O1` (stereo not given) was tested, and the inhibition was -24.5% (inactive). `CCN(c1ccc(NC(=O)COC(=O)CCc2nc3ccccc3n2-c2ccccc2)cc1)C(C)C` was tested, and the inhibition was 79.3% (active). For `O=C(Nc1ccc(Cl)cc1)N1CCc2[nH]c3ccccc3c2C1`, the inhibition was 104% (active). In the case of `O=C(CN1CCN(S(=O)(=O)/C=C/c2ccccc2)CC1)Nc1ccc(N2CCOCC2)cc1`, the inhibition was 9.11% (inactive). For `Cc1ccc(NC(=O)COC(=O)CCc2nc3ccccc3n2-c2ccccc2)c(C)c1`, the inhibition was 4.37% (inactive). With `C=C(C)C(=O)Nc1cccc(C2=NOC3(C2)C[C@H](C(N)=O)N(C(=O)C(c2ccccc2)c2ccccc2)C3)c1` (stereo not given in full) the inhibition was 79.5% (active). For `C/C(=N/Nc1nc(-c2ccccc2)c(CC(=O)O)s1)c1ccccc1`, the inhibition was 55.8% (active). With `Cc1cc(NC(=O)Nc2ccc(Cl)cc2)n(-c2ccccc2)n1` the inhibition was -3.74% (inactive). In the case of `COc1ccc(CS(=O)/C(Cl)=C(/Cl)C(=O)Nc2ccc(OC)nc2)cc1` (stereo not given), the inhibition was 43.3% (inactive). With `CC(C)(C)c1cc(NC(=O)NN2CCOCC2)nn1-c1c(Cl)cc(Cl)cc1Cl` the inhibition was 2.67% (inactive). With `Cc1cc(OCCCN2CCN(Cc3ccccc3)CC2)ccc1[N+](=O)[O-]` the inhibition was 27.1% (inactive). In the case of `O=C(C[n+]1ccc2c(c1)nnn2-c1ccccc1)c1ccc(Cl)cc1`, the inhibition was 4.1% (inactive). In the case of `CC(C)OP(=O)(OC(C)C)C(Nc1ccccc1)c1cccc([N+](=O)[O-])c1` (stereo not given), the inhibition was 6.5% (inactive). For `CC(C)(C)NC(=O)Cn1cnc2cc([N+](=O)[O-])ccc2c1=O`, the inhibition was 27.1% (inactive). `OCC1(Cc2ccccc2C(F)(F)F)CCN(Cc2ccncc2)CC1` was tested, and the inhibition was 13.3% (inactive). In the case of `Cc1ccc(NN=Nc2nc3c([nH]2)c(=O)n(C)c(=O)n3C)cc1`, the inhibition was 55.6% (active). In the case of `Cc1cccc(N(CC(=O)N=Nc2c(O)[nH]c3ccccc23)S(C)(=O)=O)c1C`, the inhibition was 9.08% (inactive). For `Cc1ccc2cc(/C=N/Nc3ccc(C(=O)O)cc3)c(Cl)nc2c1`, the inhibition was 32.8% (inactive). `COC(=O)CC1=NN(c2ccccc2)C(=O)C1` was tested, and the inhibition was 19.1% (inactive). For `O=[N+]([O-])c1ccc(N/N=C/c2ccccc2)cc1`, the inhibition was 1.75% (inactive). `O=C(CCn1nnc2ccccc2c1=O)N[C@@H](Cc1c[nH]c2ccccc12)C(=O)O` was tested, and the inhibition was 18.9% (inactive). With `O=C(COc1ccccc1[N+](=O)[O-])N/N=C/c1ccc[nH]1` the inhibition was -5.33% (inactive). `O=C(N/N=C/c1ccc([N+](=O)[O-])o1)c1cn(-c2ccccc2)nc1-c1ccc(F)cc1` was tested, and the inhibition was 65.5% (active). With `CCN(/N=C/c1ccc(N(C)C)cc1)c1nc2ccccc2[nH]1` the inhibition was 81% (active). For `COc1cc(OC)c(C(=O)Nc2ccccc2-c2ccccc2)cc1OC`, the inhibition was 2.98% (inactive). In the case of `O=C(Nc1ccc(S(=O)(=O)Nc2nccs2)cc1)c1cc(-c2ccncc2)nc2ccccc12`, the inhibition was 89.7% (active). In the case of `NC(=O)c1c(NC(=O)CSc2nc(N)cc(=O)[nH]2)sc2c1CCCC2`, the inhibition was 39.5% (inactive). `O=C(Nc1nnc(SCc2ccccc2)s1)c1ccco1` was tested, and the inhibition was -9.36% (inactive). In the case of `COc1ccc(/C=N/n2nnnc2N)cc1OC`, the inhibition was -6.77% (inactive). With `O=C1CCCC(O)=C1N=Nc1ccc(S(=O)(=O)N2CCOCC2)cc1` the inhibition was 23.9% (inactive). `CC(C)(C)c1ccc(CCC2OCC(CN3CCOCC3)O2)cc1` (stereo not given) was tested, and the inhibition was -0.05% (inactive). For `COCCNC(=O)Nc1ccc2nc(-c3ccco3)c(-c3ccco3)nc2c1`, the inhibition was 107% (active). In the case of `Fc1cc(F)c2nc(Nc3nc4c(F)cccc4s3)sc2c1`, the inhibition was -45.8% (inactive). In the case of `O=C(CSc1ccccc1)Nc1nnc(/C=C/c2ccccc2)s1`, the inhibition was 9.47% (inactive). For `N=C1/C(=C/c2cccn2-c2cccc([N+](=O)[O-])c2)C(=O)N=C2SC=CN12`, the inhibition was 64.6% (active). In the case of `CSc1ccc(NC(=O)/C=C/C(=O)O)cc1`, the inhibition was 14.6% (inactive). In the case of `CCn1c(COc2ccccc2)nnc1SCC(=O)NCc1ccco1`, the inhibition was -18.1% (inactive). With `O=C(/C=C/c1ccc(Cl)c([N+](=O)[O-])c1)c1ccc(O)cc1` the inhibition was -1.19% (inactive). For `COc1cccc(N2C(=O)CC(N3CCc4ccccc4C3)C2=O)c1` (stereo not given), the inhibition was -10.9% (inactive). `O=C(COC(=O)/C=C/c1ccc2c(c1)OCO2)NC1CCS(=O)(=O)C1` (stereo not given) was tested, and the inhibition was 16% (inactive). In the case of `O=S(=O)(/C=C/c1ccccc1)NCCc1ccccn1`, the inhibition was 70% (active). In the case of `CCn1c(=O)c2cc(C(=O)Nc3cccc(C(C)=O)c3)sc2c2ccccc21`, the inhibition was -88.5% (inactive). In the case of `Nc1c(C(=O)c2cccs2)sc2nsc(SCCN3CCCCC3)c12`, the inhibition was -16.9% (inactive). With `Cc1ccc(CSc2nnc(-c3cnccn3)n2C)cc1` the inhibition was 2.82% (inactive). With `CC1=C/C(=N\OS(=O)(=O)c2ccccc2)C=CC1=O` the inhibition was 61.2% (active). `COc1cc(/C=C(\C#N)C(=O)Nc2ccc3ccccc3c2)c([N+](=O)[O-])cc1OC` was tested, and the inhibition was 50.2% (inactive). For `COc1ccc(/C=N/Nc2nc3ccccc3o2)cc1OC`, the inhibition was -2.8% (inactive). For `O=C(C1=C(O)C(=O)N(CCOCCO)C1c1ccccn1)c1cccs1` (stereo not given), the inhibition was 11.8% (inactive). For `O=S(=O)([N-]c1nc2ccccc2nc1-[n+]1ccc(Cc2ccccc2)cc1)c1ccc(Br)s1`, the inhibition was 15.5% (inactive). With `O=C(COC(=O)C1CCCCC1)Nc1ccc([N+](=O)[O-])cc1` the inhibition was -0.21% (inactive). With `S=C(NCCc1ccccc1)N1CCCCC1` the inhibition was 21.5% (inactive). `COc1ccc(-c2ccc(OC(=O)NC3CCS(=O)(=O)C3)cc2)cc1` (stereo not given) was tested, and the inhibition was -3.15% (inactive). For `Nc1nc(SC23CC4CC(CC(C4)C2)C3)ns1`, the inhibition was 5.98% (inactive). `CC[C@H]1CN2CCc3cc(OC)c(OC)cc3[C@@H]2C[C@@H]1C[C@H]1NCCc2cc(OC)c(OC)cc21` was tested, and the inhibition was 22.4% (inactive). With `COc1ccc(N2C(=O)CC(Sc3n[nH]c(-c4ccc(C)cc4)n3)C2=O)cc1` (stereo not given) the inhibition was 36% (inactive). `CCn1nc(C)c(/C=N/NC(=O)Cc2ccc(Cl)cc2)c1C` was tested, and the inhibition was 91.8% (active). In the case of `Cc1c(NC(=O)C(=O)N/N=C/c2cccs2)c(=O)n(-c2ccccc2)n1C`, the inhibition was -17.4% (inactive). In the case of `Cc1ccc(Cn2c(SCC(=O)N/N=C/c3ccccc3OCC(=O)O)nc3ccccc32)cc1`, the inhibition was 27.3% (inactive). With `Cc1ccc(OC(=O)c2c(C)nn(-c3ccccc3)c2C)cc1` the inhibition was -10.1% (inactive). `CC(=O)Nc1cccc([N+](=O)[O-])c1` was tested, and the inhibition was -1.66% (inactive). `CC1CCN(Cc2nc(-c3ccc(Cl)cc3)no2)CC1` was tested, and the inhibition was 11% (inactive). With `O=C(Cn1c[n+](CC(=O)c2ccc([N+](=O)[O-])cc2)cn1)c1ccc([N+](=O)[O-])cc1` the inhibition was 27.4% (inactive) and -7.77% (inactive). `CCOC(=O)C1=NN(c2ccc(Cl)cc2)/C(=C/C2=NCCc3cc(OC)c(OC)cc32)S1` was tested, and the inhibition was 1.42% (inactive). In the case of `Cn1nccc1NC(=O)CC(CC(=O)O)c1ccccc1` (stereo not given), the inhibition was -13% (inactive). In the case of `O=C(O)/C=C/C(=O)NNc1ccc([N+](=O)[O-])cc1`, the inhibition was 54.4% (active). For `CCn1cc(C(=O)NCC2COc3ccccc3O2)c2cc(OC)c(OC)cc2c1=O` (stereo not given), the inhibition was -0.39% (inactive). For `Cc1ccc(S(=O)(=O)N(C)C)cc1NC(=O)c1n[nH]c(=O)c2ccccc12`, the inhibition was -4.07% (inactive). In the case of `Fc1ccccc1OCCSc1nc2ccccc2o1`, the inhibition was 60.4% (active). With `O=C(Nc1ccccc1C(F)(F)F)N1CCCC1c1cccnc1` (stereo not given) the inhibition was -4.25% (inactive). With `CC(C)(C)C(=O)OCc1nc(-c2ccc(O)c(O)c2)cs1` the inhibition was 46.4% (inactive). With `O=C(NCCCc1ccccc1)C1CCC(CNc2c(N3CCCCC3)c(=O)c2=O)CC1` (stereo not given) the inhibition was -3.38% (inactive). `O=C(O)c1ccc2c(c1)C(=O)N(NC(=O)c1ccc(O)cc1)C2=O` was tested, and the inhibition was 12.9% (inactive).
